# The entries come from a sample that favours the strongest signals as a whole.
# B1: PNGase F (Flavobacterium meningosepticum) (protein)
# chain: GIPAPADNTVNIKTFDKVKNAFGDGLSQSAEGTFTFPADVTAVKTIKMFIKNECPNKTCDEWDRYANVYVKNKTTGEWYEIGRFITPYWVGTEKLPRGLEIDVTDFKSLLSGNTELKIYTETWLAKGREYSVDFDIVYGTPDYKYSAVVPVVQYNKSSIDGVPYGKAHTLALKKNIQLPTNTEKAYLRTTISGWGHAKPYDAGSRGCAEWCFRTHTIAINNSNTFQHQLGALGCSANPINNQSPGNWTPDRAGWCPGMAVPTRIDVLNNSLIGSTFSYEYKFQNWTNNGTNGDAFYAISSFVIAKSNTPISAPVVTNLDPHHHHHH
# What was measured:
# Assay in all cases: glycan array binding signal (z-score within array); higher = stronger binding
# Settings in all cases: glycan notation: IUPAC condensed, linker removed
# [1] = biological target: Fuc(a1-2)Gal(b1-3)GalNAc(b1-3)Gal
# Outline: (§1)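 Glycan array data came from 3228 arrays in the Consortium for Functional Glycomics database, and only arrays with an available protein sequence were kept. Glycan names were put into IUPAC-condensed notation, and columns mapping to the same glycan were averaged. The binding signal is a within-array Z-score, averaged across arrays of one protein sequence run at different concentrations or buffers and across linkers. A negative Z-score can be read as non-binding.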
# [2] = biological target: Fuc(a1-2)Gal(b1-3)GlcNAc6S
# Outline: as §1
# [3] = biological target: Fuc(a1-2)Gal3S(b1-4)GlcNAc
# Outline: as §1
# [4] = biological target: Fuc(a1-2)[Gal(a1-3)]Gal(b1-3)GalNAc(b1-3)Gal(a1-4)Gal(b1-4)Glc
# Outline: as §1
# [5] = biological target: Fuc(a1-2)[Gal(a1-3)]Gal(b1-3)GlcNAc(b1-6)GalNAc
# Outline: as §1
# [6] = biological target: Fuc(a1-2)[Gal(a1-3)]Gal(b1-4)GlcNAc(b1-2)Man(a1-3)[Fuc(a1-2)[Gal(a1-3)]Gal(b1-4)GlcNAc(b1-2)Man(a1-6)]Man(b1-4)GlcNAc(b1-4)GlcNAc
# Outline: as §1
# [7] = biological target: Fuc(a1-2)[Gal(a1-3)]Gal(b1-4)GlcNAc(b1-3)GalNAc
# Outline: as §1
# [8] = biological target: Fuc(a1-2)[Gal(a1-3)]Gal(b1-4)GlcNAc(b1-3)[Fuc(a1-2)[Gal(a1-3)]Gal(b1-4)GlcNAc(b1-6)]GalNAc
# Outline: as §1
# [9] = biological target: Fuc(a1-2)[Gal(a1-3)]Gal(b1-4)GlcNAc(b1-6)GalNAc
# Outline: as §1
# [10] = biological target: Fuc(a1-2)[Gal(a1-3)]Gal(b1-4)[Fuc(a1-3)]Glc
# Outline: as §1
# [11] = biological target: Fuc(a1-3)[Gal(b1-4)]GlcNAc
# Outline: as §1
# [12] = biological target: Fuc(a1-3)[Gal(b1-4)]GlcNAc(b1-2)Man
# Outline: as §1
# [13] = biological target: Fuc(a1-3)[Gal(b1-4)]GlcNAc(b1-6)[Gal(b1-3)GlcNAc(b1-3)]Gal(b1-4)Glc
# Outline: as §1
# Fuc(a1-4)GlcNAc = biological target: Fuc(a1-4)GlcNAc
# Outline: as §1
# [14] = biological target: Gal(b1-3)GalNAc(b1-3)Gal(a1-4)Gal(b1-4)Glc
# Outline: as §1
# [15] = biological target: Gal(b1-3)GlcNAc(b1-3)GalNAc
# Outline: as §1
# [16] = biological target: Gal(b1-3)[GlcNAc(b1-6)]GalNAc
# Outline: as §1
# [17] = biological target: Gal(b1-3)[Neu5Ac(b2-6)]GalNAc
# Outline: as §1
# [18] = biological target: Gal(b1-4)GlcNAc(b1-3)Gal(b1-4)GlcNAc(b1-2)[Gal(b1-4)GlcNAc(b1-3)Gal(b1-4)GlcNAc(b1-6)]Man(a1-6)[Gal(b1-4)GlcNAc(b1-3)Gal(b1-4)GlcNAc(b1-2)Man(a1-3)]Man(b1-4)GlcNAc(b1-4)GlcNAc
# Outline: as §1
# [19] = biological target: Gal(b1-4)GlcNAc(b1-3)GalNAc
# Outline: as §1
# [20] = biological target: Gal(b1-4)GlcNAc(b1-3)[Gal(b1-4)GlcNAc(b1-6)]Gal(b1-4)GlcNAc
# Outline: as §1
# [21] = biological target: Gal(b1-4)GlcNAc(b1-3)[GlcNAc(b1-6)]Gal(b1-4)GlcNAc
# Outline: as §1
# [22] = biological target: Gal(b1-4)GlcNAc(b1-6)[Gal(b1-4)GlcNAc(b1-3)]GalNAc
# Outline: as §1
# Gal(b1-6)Gal = biological target: Gal(b1-6)Gal
# Outline: as §1
# [23] = biological target: Gal3S(b1-4)[Fuc(a1-3)]GlcNAc6S
# Outline: as §1
# Gal3S4S(b1-4)GlcNAc = biological target: Gal3S4S(b1-4)GlcNAc
# Outline: as §1
# Gal3S6S(b1-4)GlcNAc6S = biological target: Gal3S6S(b1-4)GlcNAc6S
# Outline: as §1
# Gal6S(b1-4)Glc6S = biological target: Gal6S(b1-4)Glc6S
# Outline: as §1
# GlcA(b1-3)GlcNAc = biological target: GlcA(b1-3)GlcNAc
# Outline: as §1
# [24] = biological target: GlcNAc(a1-3)Gal(b1-4)GlcNAc
# Outline: as §1
# [25] = biological target: GlcNAc(a1-4)Gal(b1-4)GalNAc
# Outline: as §1
# [26] = biological target: GlcNAc(b1-2)[GlcNAc(b1-4)]Man(a1-3)[GlcNAc(b1-4)][GlcNAc(b1-2)[GlcNAc(b1-6)]Man(a1-6)]Man(b1-4)GlcNAc(b1-4)[Fuc(a1-6)]GlcNAc
# Outline: as §1
# [27] = biological target: GlcNAc(b1-3)Gal(b1-4)GlcNAc
# Outline: as §1
# [28] = biological target: GlcNAc(b1-3)Gal(b1-4)GlcNAc(b1-3)Gal(b1-4)GlcNAc(b1-3)Gal(b1-4)GlcNAc(b1-3)Gal(b1-4)GlcNAc(b1-2)[GlcNAc(b1-3)Gal(b1-4)GlcNAc(b1-3)Gal(b1-4)GlcNAc(b1-3)Gal(b1-4)GlcNAc(b1-3)Gal(b1-4)GlcNAc(b1-6)]Man(a1-6)[GlcNAc(b1-3)Gal(b1-4)GlcNAc(b1-3)Gal(b1-4)GlcNAc(b1-3)Gal(b1-4)GlcNAc(b1-3)Gal(b1-4)GlcNAc(b1-2)Man(a1-3)]Man(b1-4)GlcNAc(b1-4)[Fuc(a1-6)]GlcNAc
# Outline: as §1
# GlcNAc(b1-3)Man = biological target: GlcNAc(b1-3)Man
# Outline: as §1
# GlcNAc(b1-4)GlcNAc = biological target: GlcNAc(b1-4)GlcNAc
# Outline: as §1
# GlcNAc(b1-6)GalNAc = biological target: GlcNAc(b1-6)GalNAc
# Outline: as §1
# [29] = biological target: Man(a1-2)Man(a1-2)Man(a1-3)Man
# Outline: as §1
# [30] = biological target: Neu5Ac(a2-3)Gal(b1-3)GalNAc(b1-4)[Neu5Ac(a2-3)]Gal(b1-4)Glc
# Outline: as §1
# Neu5Ac(a2-3)Gal(b1-4)Glc = biological target: Neu5Ac(a2-3)Gal(b1-4)Glc
# Outline: as §1
# [31] = biological target: Neu5Ac(a2-3)Gal(b1-4)GlcNAc(b1-3)Gal(b1-4)GlcNAc(b1-3)[Neu5Ac(a2-3)Gal(b1-4)GlcNAc(b1-3)Gal(b1-4)GlcNAc(b1-6)]GalNAc
# Outline: as §1
# [32] = biological target: Neu5Ac(a2-3)[Neu5Ac(a2-6)]GalNAc
# Outline: as §1
# Neu5Ac(a2-6)Gal = biological target: Neu5Ac(a2-6)Gal
# Outline: as §1
# [33] = biological target: Neu5Ac(a2-6)Gal(b1-4)GlcNAc(b1-2)Man(a1-3)[Neu5Ac(a2-6)Gal(b1-4)GlcNAc(b1-2)Man(a1-6)]Man(b1-4)GlcNAc(b1-4)GlcNAc
# Outline: as §1
# [34] = biological target: Neu5Ac(a2-6)Gal(b1-4)GlcNAc(b1-3)Gal(b1-4)GlcNAc(b1-3)[Neu5Ac(a2-6)Gal(b1-4)GlcNAc(b1-3)Gal(b1-4)GlcNAc(b1-6)]GalNAc
# Outline: as §1
# [35] = biological target: Neu5Ac(a2-6)Gal(b1-4)GlcNAc(b1-6)[Gal(b1-3)GlcNAc(b1-3)]Gal(b1-4)Glc
# Outline: as §1
# [36] = biological target: Neu5Ac(a2-6)Gal(b1-4)GlcNAc6S
# Outline: as §1
# Neu5Ac(a2-8)Neu5Ac = biological target: Neu5Ac(a2-8)Neu5Ac
# Outline: as §1
# [37] = biological target: Neu5Ac(a2-8)Neu5Ac(a2-3)Gal(b1-3)GalNAc(b1-4)[Neu5Ac(a2-3)]Gal(b1-4)Glc
# Outline: as §1
# Neu5Gc(a2-3)Gal(b1-4)Glc = biological target: Neu5Gc(a2-3)Gal(b1-4)Glc
# Outline: as §1
# [38] = biological target: Neu5Gc(a2-3)Gal(b1-4)GlcNAc
# Outline: as §1
# [39] = biological target: Neu5Gc(a2-6)Gal(b1-4)GlcNAc
# Outline: as §1
binder,measurement,setting,value
B1,glycan array binding signal (z-score),[1],1.61
same,glycan array binding signal (z-score),[2],-0.123
same,glycan array binding signal (z-score),[3],-0.157
same,glycan array binding signal (z-score),[4],0.033
same,glycan array binding signal (z-score),[5],-0.032
same,glycan array binding signal (z-score),[6],-0.273
same,glycan array binding signal (z-score),[7],-0.226
same,glycan array binding signal (z-score),[8],1.46
same,glycan array binding signal (z-score),[9],0.476
same,glycan array binding signal (z-score),[10],-0.16
same,glycan array binding signal (z-score),[11],0.02
same,glycan array binding signal (z-score),[12],0.163
same,glycan array binding signal (z-score),[13],-0.308
same,glycan array binding signal (z-score),Fuc(a1-4)GlcNAc,2.72
same,glycan array binding signal (z-score),[14],0.036
same,glycan array binding signal (z-score),[15],-0.268
same,glycan array binding signal (z-score),[16],-0.166
same,glycan array binding signal (z-score),[17],-0.337
same,glycan array binding signal (z-score),[18],1.63
same,glycan array binding signal (z-score),[19],-0.281
same,glycan array binding signal (z-score),[20],-0.219
same,glycan array binding signal (z-score),[21],1.78
same,glycan array binding signal (z-score),[22],-0.289
same,glycan array binding signal (z-score),Gal(b1-6)Gal,0.208
same,glycan array binding signal (z-score),[23],0.165
same,glycan array binding signal (z-score),Gal3S4S(b1-4)GlcNAc,-0.092
same,glycan array binding signal (z-score),Gal3S6S(b1-4)GlcNAc6S,-0.035
same,glycan array binding signal (z-score),Gal6S(b1-4)Glc6S,-0.41
same,glycan array binding signal (z-score),GlcA(b1-3)GlcNAc,-0.118
same,glycan array binding signal (z-score),[24],-0.344
same,glycan array binding signal (z-score),[25],1.26
same,glycan array binding signal (z-score),[26],-0.395
same,glycan array binding signal (z-score),[27],-0.264
same,glycan array binding signal (z-score),[28],-0.3
same,glycan array binding signal (z-score),GlcNAc(b1-3)Man,3.03
same,glycan array binding signal (z-score),GlcNAc(b1-4)GlcNAc,10.4
same,glycan array binding signal (z-score),GlcNAc(b1-6)GalNAc,-0.018
same,glycan array binding signal (z-score),[29],1.49
same,glycan array binding signal (z-score),[30],-0.289
same,glycan array binding signal (z-score),Neu5Ac(a2-3)Gal(b1-4)Glc,2.16
same,glycan array binding signal (z-score),[31],-0.043
same,glycan array binding signal (z-score),[32],0.36
same,glycan array binding signal (z-score),Neu5Ac(a2-6)Gal,-0.129
same,glycan array binding signal (z-score),[33],-0.391
same,glycan array binding signal (z-score),[34],-0.278
same,glycan array binding signal (z-score),[35],-0.207
same,glycan array binding signal (z-score),[36],-0.286
same,glycan array binding signal (z-score),Neu5Ac(a2-8)Neu5Ac,-0.021
same,glycan array binding signal (z-score),[37],-0.328
same,glycan array binding signal (z-score),Neu5Gc(a2-3)Gal(b1-4)Glc,0.187
same,glycan array binding signal (z-score),[38],2.36
same,glycan array binding signal (z-score),[39],-0.046
